Screening results (PubChem)
Sampled rows, rich in hits. Any-hit rate of the full collection: about 12%.
G9a block – inhibitors of human histone lysine methyltransferase G9a. G9a H3K9 monomethylation, AlphaScreen, 2 h. Potency, µM (top dose mostly 102 µM), without a hit: top-dose activity, negative = inhibition, most hits filed as inhibitors. 350,000 tested, 8.8% active. AID 504332; note: % is set by controls: 0 for no effect and ±100 for the full control effect; nearly all actives have a fitted effect of over 75% in size
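Quantitative HTS format: methyltransferase activity on a biotin-tagged H3K9 peptide is measured by AlphaScreen, using a rabbit anti-monomethyl-H3K9 antibody with streptavidin donor and anti-IgG acceptor beads. Final levels are 20 nM enzyme, 500 nM peptide, 20 uM SAM; 2 h RT.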
BAZ2B inh – inhibitors of human BAZ2B bromodomain; Potency, µM (doses to about 114 µM), inactives show at the top dose activity change, negative = inhibition, hits mostly inhibitors; AlphaScreen BAZ2B-H3K14Ac peptide displacement; Q9UIF8; 360,000 tested, 4.4% active; note: % is set by controls: 0 for no effect and ±100 for the full control effect; nearly all actives have a fitted effect of over 60% in size
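In this displacement format the biotinylated H3(5-23) peptide acetylated at Lys14 serves as ligand at 50 nM, with BAZ2B at 50 nM in PBS pH 7.4 containing 0.01% Tween-20. Donor and acceptor beads are 10 ug/mL final.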
JMJD2A Tudor – blocks the human JMJD2A Tudor domain | AID 504339 | O75164 | Potency, µM (highest dose often 114 µM), for inactives: at the highest dose activity change, negative = inhibition, actives largely listed as inhibitors | 390,000 tested, 4.4% active | AlphaScreen JMJD2A-Tudor / H3K4me3 peptide binding; note: % is set by controls: 0 for no effect and ±100 for the full control effect; nearly all actives have a fitted effect of over 50% in size
L3MBTL1 inh – inhibitors of human L3MBTL1. Q9Y468. AlphaScreen L3MBTL1–H3K9me1 peptide binding. Potency, µM (doses to about 57.1 µM), without a hit: top-dose activity, negative = inhibition, actives largely listed as inhibitors. 230,000 tested, 0.66% active. AID 485360; note: % is set by controls: 0 for no effect and ±100 for the full control effect; nearly all actives have a fitted effect of over 60% in size
Target sequence (Q9Y468 whole entry, looked up): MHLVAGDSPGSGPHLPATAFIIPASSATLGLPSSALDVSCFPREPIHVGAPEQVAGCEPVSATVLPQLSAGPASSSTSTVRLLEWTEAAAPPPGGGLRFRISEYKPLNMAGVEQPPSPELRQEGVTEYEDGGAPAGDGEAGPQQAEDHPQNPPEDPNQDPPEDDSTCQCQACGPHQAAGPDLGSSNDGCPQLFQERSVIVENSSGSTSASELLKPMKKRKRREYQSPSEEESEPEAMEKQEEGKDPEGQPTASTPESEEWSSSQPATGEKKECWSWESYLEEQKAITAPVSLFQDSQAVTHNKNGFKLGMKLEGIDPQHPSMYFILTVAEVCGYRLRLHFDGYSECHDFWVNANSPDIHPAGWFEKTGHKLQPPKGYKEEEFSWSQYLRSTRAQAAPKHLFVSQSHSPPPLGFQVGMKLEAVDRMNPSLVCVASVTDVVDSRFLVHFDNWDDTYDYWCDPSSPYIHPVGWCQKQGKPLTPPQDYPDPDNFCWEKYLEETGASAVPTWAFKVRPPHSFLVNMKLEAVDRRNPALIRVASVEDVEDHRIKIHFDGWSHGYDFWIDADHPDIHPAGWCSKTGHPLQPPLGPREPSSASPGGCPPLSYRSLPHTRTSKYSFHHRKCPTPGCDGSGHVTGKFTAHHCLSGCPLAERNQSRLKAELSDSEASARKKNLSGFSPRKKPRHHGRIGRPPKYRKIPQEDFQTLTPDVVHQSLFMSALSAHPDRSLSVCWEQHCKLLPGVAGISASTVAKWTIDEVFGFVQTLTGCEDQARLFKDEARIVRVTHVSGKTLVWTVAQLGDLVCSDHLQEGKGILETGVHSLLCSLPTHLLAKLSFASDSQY
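Read-out is AlphaScreen signal from streptavidin donor and nickel chelate acceptor beads (10 ug/mL final each) bridging L3MBTL1 (50 nM) and biotinylated K9-monomethylated H3(1-15) peptide (75 nM), after 30 min compound exposure at room temperature.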
Sfp PPTase inh – blocks B. subtilis Sfp PPTase activity. 310,000 tested, 3.5% active. Biochemical Sfp PPTase activity, qHTS. Q9F4F7. Potency, µM, without a hit: largest response in the series, negative = inhibition, actives largely listed as inhibitors;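 note: the enzyme is Sfp with the accession as filed and its product quenches rhodamine fluorescence; 0% = enzyme reaction without inhibitor and -100% = no enzyme wells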
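With Hepes-Na pH 7.6 buffer containing 10 mM MgCl2, Sfp (15 nM) modified BHQ-2-YbbR (12.5 uM) using rhodamine-CoA (5 uM). Two reads 30 minutes apart at 525/598 nm yielded each well's rate.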
HP1b binding inh – inhibitors of HP1-beta chromodomain binding to methylated histone tails. P83916. AlphaScreen HP1-beta / biotin-H3K9me3 peptide binding. Potency, µM (highest dose often 114 µM), inactives show at the top dose activity change, negative = inhibition, most hits filed as inhibitors. 390,000 tested, 0.56% active. AID 540317; note: nearly all actives have a fitted effect of over 70% in size
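Compound inhibition of the preformed complex between 50 nM HP1-beta and 50 nM biotinylated H3K9me3 peptide was read by AlphaScreen. Buffer was PBS pH 7.4 with 0.01% Tween-20. Incubations ran 30 min at room temperature, with 10 ug/mL donor/acceptor beads.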
The depositor's hits bear a star; ? = inconclusive; . = no result given; [ ] = another dose, or the depositor's remark. Calls come from the whole dose curve; as a rule, active = well fitted curve in the direction sought with a large enough effect; inconclusive = small, poorly fitted or top-dose-only effect, or another doubt; inactive = no such curve, though single readings can be large; an effect the other way counts as inactive or inconclusive. Potency is the fitted concentration of half-maximal effect.

SMILES | G9a block | BAZ2B inh | JMJD2A Tudor | L3MBTL1 inh | Sfp PPTase inh | HP1b binding inh
COc1cc(/C=N/N(C)c2ccccc2)cc(Cl)c1O | ? | 45µM* | 25µM* | . | ? | 22µM*
CC(=O)c1ccc(NC(=S)NCc2ccco2)cc1 | . | ? | -17% | -12% | -5% | 28%
CCN(C(=O)c1cn(CC)c(=O)c2cc(OC)c(OC)cc12)c1ccc(C)c(C)c1 | 1%[59 µM] | -5% | -17% | . | . | -9%
Cc1nc2sc(C)c(C)c2c(=O)o1 | ? | -21% | -10% | . | 20µM* | 16%
COc1ccc(C(=O)O)c(O)c1OC | . | . | . | . | 9% | .
C=CCn1c(SCC(=O)c2ccc(O)c(O)c2)nnc1-c1cccc(Cl)c1 | -4%[0.501 µM] | 50µM* | ? | ? | . | -6%
Cc1cc(-c2ccccc2)nc2cc(C(=O)OC(C)C)nn12 | -6%[0.501 µM] | 12% | 4% | -4%[2.29 µM] | 5% | 17%
CC(=O)c1ccc(OCC(=O)N(C)CC(=O)Nc2ccc(N3CCOCC3)cc2)cc1 | -39%[2.33 µM] | -2% | -4% | -2% | . | 18%
Cc1nc2nc(SCc3c(F)cccc3Cl)nn2c(C)c1Cc1ccccc1 | 14%[59 µM] | 2% | 0% | . | . | 30%
Cc1ccc(S(=O)(=O)N2CCC(C(=O)OCc3c(C)noc3C)CC2)cc1C | 40µM* | 6% | -4% | 8% | . | 29%
C=CCOc1ccc(C2C(C(=O)c3cccs3)=C(O)C(=O)N2c2nnc(C)s2)cc1 (stereo not drawn) | . | . | ? | . | . | 10%
CCCC(=O)NC(=S)Nc1sc2c(c1C(N)=O)CCC2 | 7.9µM* | -7% | -19% | -3% | 40µM* | 13%
COc1cc(S(=O)(=O)NCc2ccccc2Cl)ccc1-n1cnnn1 | 13µM* | ? | 7% | . | -9% | 32%
O=C(NCc1ccco1)C1CC(c2ccccc2O)=NO1 (stereo not drawn) | . | 79µM* | ? | -7% | -26% | 2%
CCOc1ccccc1CNCc1cccn1-c1nnc(N2CCN(c3ccccc3)CC2)s1 | 14µM* | ? | ? | . | . | -21%
Cc1ccc(C(c2sc3ncnn3c2O)N2CCC(C)CC2)cc1 (stereo not drawn) | -2%[59 µM] | -4% | 1% | 32% | 10% | 44%
COc1ccc2cc(C(c3nnnn3Cc3ccccc3)N3CCCCCC3)c(=O)[nH]c2c1 (stereo not drawn) | 13µM* | -2% | -17% | -7% | ? | 29%
Cc1nnc(SCC(=O)N(CC(C)C)c2c(N)n(Cc3ccccc3)c(=O)[nH]c2=O)n1N | 10µM* | -2% | -9% | 3% | . | 12%
Cc1nnc(C)n1/N=C/c1cc2ccccc2nc1Cl | 4% | -19% | 0% | 1% | 14% | 20%
Cc1ccc(NC2c3ccccc3C(=O)N2c2cccnc2)cc1 (stereo not drawn) | -6% | -18% | -15% | 5% | 18% | -7%
COc1ccc(C2CC(=O)N(CC(=O)Nc3ccc(C(C)=O)cc3)c3ccccc3S2)cc1OC (stereo not drawn) | -23%[59 µM] | -19% | -21% | . | . | 25%
CSC1=NC2(CCCCC2)C2=C(CCCC2)N1 | 45µM* | 13% | -14% | 1% | 11% | 25%
c1ccc(Cc2nc3ccccc3[nH]2)cc1 | 0%[12.7 µM] | 7% | -10% | . | 14% | 28%
COc1cccc([C@@H]2Oc3ccc(Br)cc3C[C@H]2OC(=O)N[C@H](C)C2CCCCC2)c1 | . | . | . | . | 3% | .
C[n+]1cc(-c2ccccc2)n2c1CCCCC2 | 71µM* | 45µM* | -23% | 2% | 10% | 20%
SMILES | G9a block | BAZ2B inh | JMJD2A Tudor | L3MBTL1 inh | Sfp PPTase inh | HP1b binding inh
O=C(COc1ccccc1)Nc1nnc(-c2ccc(Cl)s2)o1 | 14% | ? | 89µM* | . | 6% | 46%
O=C(COC(=O)C1CC(=O)N(Cc2ccccc2)C1)c1ccc(Br)cc1 (stereo not drawn) | 9%[59 µM] | 5% | -8% | 3% | 11% | 16%
COc1ccc(CN2CCc3cc(OC)c(OC)cc3C2)cc1O | -138%[59 µM] | ? | 45µM* | 8% | -15% | ?
Cc1cc(C)c2c(=O)cc(C(=O)NCCc3ccc(S(N)(=O)=O)cc3)oc2c1 | 4%[59 µM] | -14% | 2% | . | . | 44%
O=C(NCC1CCCO1)c1onc(CSc2ccccc2F)c1C(=O)O (stereo not drawn) | 31%[0.501 µM] | 79µM* | -17% | 7% | 19% | 5%
CC(=O)N[C@@H](CSC/C=C(\C)CC/C=C(\C)CCC=C(C)C)C(=O)O | -7%[59 µM] | . | . | . | ? | .
CS(=O)(=O)C1=NSC2=NC(=O)/C(=C\c3cccn3-c3ccc(Cl)cc3)C(=N)N21 | 45µM* | 40µM* | 45µM* | -25% | ? | ?
COc1cc(/C=C2/N=C(C3CCCCC3)OC2=O)cc(OC)c1OC | -47%[59 µM] | 15% | ? | . | ? | 60%
Cc1ccc(NC(=O)Cn2ncn3c(cc4ccccc43)c2=O)cc1C | 6%[59 µM] | -8% | -5% | . | . | 33%
O=C(C1CCN(S(=O)(=O)N2CCOCC2)CC1)N1CCN(c2ccc(F)cc2)CC1 | ? | -6% | ? | . | 9% | 40%
O=C1NC(=S)S/C1=C\c1ccc(SCc2ccccc2)o1 | ? | 50µM* | 25µM* | 28µM* | ? | ?
Cn1c2ccccc2c(=O)c2ccc(C#CC3(N)CCCCC3)cc21 | 40µM* | 3% | 6% | 10% | -16% | 77%
Cc1ccc(-c2nnc(SCC(=O)N3CCCC3)o2)cc1C | 50µM* | -1% | ? | -2% | -7% | 33%
c1csc(-c2noc(COc3ccc4c(c3)CCCC4)n2)c1 | 4%[12.7 µM] | 234% | 242% | 88% | 45µM* | 349%
CC(=O)Nc1ccc(S(=O)(=O)NC2=C(N3CCN(c4ccc(F)cc4)CC3)C(=O)c3ccccc3C2=O)cc1 | 2.8µM* | 22µM* | 22µM* | . | -13% | 25µM*
CC(C)CC(=O)NC1CC(=O)N(c2ccc3c(c2)OCCO3)C1 (stereo not drawn) | -2%[59 µM] | -8% | 100µM* | . | . | -22%
CN=c1scc(-c2cccs2)n1/N=C/c1ccc(O)c(O)c1O | 7.9µM* | 25µM* | 25µM* | 14µM* | 11µM* | 5µM*
CC[n+]1c(C)cc2c(sc3ccccc32)c1C | 22µM* | -19% | ? | ? | 11% | 44%
CC(SCc1cn2cc(Cl)ccc2n1)C(=O)O (stereo not drawn) | ? | -24% | 50µM* | 4% | -1% | 0%
COc1ccccc1OC(C)C(=O)NCC1(N2CCOCC2)CCCCC1 (stereo not drawn) | 7%[59 µM] | -1% | -23% | . | . | 18%
